Assay outcomes as filed in PubChem BioAssay.
hcDAF12 agonist – H. contortus DAF-12 activation, primary screen. HEK293 hcDAF-12 lit1-tk-luc reporter, luminescence; 0% DMSO, 100% Δ7-dafachronic acid. activation, % at 6.8 µM. 1.4% of 370,000 active. AID 652067;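 active = activation above the mean of all tested compounds plus 3 SD, cut at about 5.5% in these data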
DAX1 inh-1 – blocks DAX1 repression of SF-1 activated StAR promoter; HEK293T StAR-luciferase reporter, SF-1/DAX-1 repression relief; inhibition, % at 6.8 µM; 1.1% of 370,000 active;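 active = inhibition above the mean over all tested compounds plus 3 SD, cut at about 3.6% in these data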;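 note: higher inhibition means more luminescence from relief of DAX-1 repression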
hgDAF-12 ag – agonists of H. glycines DAF-12 nuclear receptor. HEK293 GAL4-hgDAF12 UAS-luciferase reporter, agonist luminescence; normalized to butyrate control. activation, % at 6.8 µM. 1.8% of 370,000 active;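 active = activation above a cutoff set at the mean of all screened compounds plus 3 SD, cut at about 10% in these data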
DAX1 inh-2 – inhibits human nuclear receptor DAX1; AID 504766; 0.99% of 340,000 active; inhibition, % at 6.75 µM; HEK293 Gal4-DAX1 luciferase reporter, luminescence; P51843;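 active = inhibition above the mean over all tested compounds plus 3 SD, cut at about 4.2% in these data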;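 note: inhibition shows as a rise in luminescence from relieved DAX1 repression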
Target sequence (P51843 207-470 limits assumed): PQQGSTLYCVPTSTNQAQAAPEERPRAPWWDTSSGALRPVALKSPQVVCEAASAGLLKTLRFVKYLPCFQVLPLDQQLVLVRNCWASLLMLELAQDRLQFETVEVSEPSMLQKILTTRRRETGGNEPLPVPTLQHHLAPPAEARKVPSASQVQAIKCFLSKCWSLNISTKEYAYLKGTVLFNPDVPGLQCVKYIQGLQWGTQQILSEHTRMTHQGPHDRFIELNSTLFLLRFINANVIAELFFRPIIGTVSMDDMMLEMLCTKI
ssDAF12 agonist – activators of S. stercoralis DAF-12 nuclear receptor | HEK293 ssDAF-12/GRIP1 lit1-tk-luc reporter, luminescence; % of 3 µM dafachronic acid response | activation, % at 6.8 µM | 1% of 370,000 active | AID 652126;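 active = activation above the mean over all tested compounds plus 3 SD, cut at about 0.9% in these data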
SMARCA2 act – increases SMARCA2 function in MMTV reporter cells. 1% of 370,000 active. MG213 cells, MMTV-luciferase reporter, dexamethasone, overnight. activation, % at 9.1 µM; in the data active = activation above about 7.8%
SMARCA2 act conf – SMARCA2 activation, confirmation screen; shares compounds with SMARCA2 act; activation, % at 9.1 µM; 30% of 3,500 active; AID 652260; MG213 cells, MMTV-luciferase with dexamethasone, luminescence, overnight; MG213 cells expressing E1A, Rb sequestered; DMSO wells 0%, reference activator 100%;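 active = activation above its plate's cutoff, the mean activation of tested wells plus 3 SD, cut at about 7.9% in these data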
VP16 Luc act – activates GAL4-VP16 luciferase, flagging SMARCA2 activator hits; shares compounds with SMARCA2 act; HEK293 GAL4-VP16 pG5luc reporter, luciferase luminescence; scaled: DMSO wells 0%, SAHA wells 100%; activation, % at 9.1 µM; 41% of 3,500 active; AID 686939;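 active = activation above the solvent-only control well mean plus 3 SD, averaged across control plates, cut at about 5.2% in these data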
Large screens that a line does not name were inactive (follow-up assays come after a bar, where shown); ! = a repeat was not active. Most compounds without a hit are left out; they make up all but 4.8% or so of the library.

Cc1ccccc1C(=O)NNC(=O)c1ccc(Br)cc1	SMARCA2 act 9.0 | SMARCA2 act conf inactive | VP16 Luc act 5.5
COc1ccc(C(=O)N(C)C(C)c2nccs2)cc1OC1CCN(C(C)=O)CC1 (stereo not given)	none
C/C(N)=C(/C#N)C(=O)CSc1n[nH]c(-c2ccccc2Br)n1	SMARCA2 act 8.6! | SMARCA2 act conf inactive | VP16 Luc act inactive
O=S(=O)(Nc1ccc2oc(-c3ccccc3)nc2c1)c1ccccc1	none
CCOC(=O)c1nn(-c2ccc(F)cc2)cc1O	none
CCC(CC)c1nnc(NC(=O)C2CCCO2)s1 (stereo not given)	none
COc1cc2nc(Nc3ccc(C)c(Cl)c3)nc(N)c2cc1OC	SMARCA2 act 9.5 | SMARCA2 act conf inactive | VP16 Luc act inactive
CN(C(=O)c1cc2sccc2n1C)C1CCCCC1	hgDAF-12 ag 12, SMARCA2 act 8.9 | SMARCA2 act conf inactive | VP16 Luc act 7.5
Cc1ccc(C(C(=O)NC2CCCCC2)N(CCCN2CCOCC2)C(=O)c2snc(C(N)=O)c2N)cc1 (stereo not given)	none
O=C1NC(=Nc2cccnc2)S/C1=C/c1ccc(F)cc1	SMARCA2 act 8.4 (no result: DAX1 inh-2) | SMARCA2 act conf inactive | VP16 Luc act inactive
N#Cc1cc(C#N)c(N2CCN(c3ccccn3)CC2)nc1N	SMARCA2 act 9.1 | SMARCA2 act conf 16 | VP16 Luc act 11
COC(=O)C1CCN(S(C)(=O)=O)CC1	none
Cc1ccc(Nc2nnc(SCC(=O)Nc3cccc(S(=O)(=O)NC4=NCCCCC4)c3)s2)cc1	none
C=CCC(NCc1ccco1)c1ccc(OC)c(OC)c1 (stereo not given)	SMARCA2 act 9.9 | SMARCA2 act conf inactive | VP16 Luc act inactive
CNC(=O)Nc1ccc(Cl)cc1	none
COc1cc(/C=C/C(=O)c2ccc3c(c2)OCO3)cc(OC)c1OC	none (no result: hcDAF12 agonist, DAX1 inh-1, hgDAF-12 ag, ssDAF12 agonist, SMARCA2 act)
Cc1ccccc1NC(=O)Nc1nc2ccc(S(C)(=O)=O)cc2s1	DAX1 inh-2 9.0, SMARCA2 act 9.2 | SMARCA2 act conf inactive | VP16 Luc act inactive
CCOC(=O)c1ccc2ncc(C(=O)OCC)c(NCc3ccco3)c2c1	SMARCA2 act 13 | SMARCA2 act conf inactive | VP16 Luc act inactive
CN(C)CCCNc1nc2sc3c(c2c(=O)n1CCc1ccccc1)CCCCC3	SMARCA2 act 10.1 | SMARCA2 act conf inactive | VP16 Luc act inactive
CC(=O)NC1C(=O)N=C(SCC(=O)NCc2ccccc2)NC1=O (stereo not given)	SMARCA2 act 10.5 | SMARCA2 act conf inactive | VP16 Luc act inactive
CC(C)(C)c1ccc(-c2ccc3c(c2)S(=O)(=O)c2ccccc2C3=O)cc1	none
c1ccc2[nH]c(N3CCOCC3)nc2c1	none
Cc1ccc(NC(=O)CNC(=O)c2ccc(C)s2)nc1	none
N#Cc1c2n(c3c(=O)[nH]cnc13)CCCC2	SMARCA2 act 9.3 | SMARCA2 act conf inactive | VP16 Luc act inactive
O=C(Nc1ccc2c(c1)OCCO2)C(c1cc2ccccc2o1)N1CCN(C/C=C/c2ccccc2)CC1 (stereo not given)	none (no result: DAX1 inh-2)
CC(=O)Nc1ccc(NC(=O)Oc2ccccc2)cc1	none
Cc1ccc(/C=C2\SC(=O)N(CCC(=O)N3CCN(C)CC3)C2=O)cc1	SMARCA2 act 8.9 | SMARCA2 act conf inactive | VP16 Luc act 6.6
O=C(c1ccccc1)c1nnc(-c2ccccc2F)o1	SMARCA2 act 11.1 | SMARCA2 act conf inactive | VP16 Luc act inactive
Cc1cc(NC(=O)c2ccccc2[N+](=O)[O-])ccc1Br	DAX1 inh-2 4.8, SMARCA2 act 8.2 | SMARCA2 act conf 13 | VP16 Luc act 6.3
CCOC(=O)c1[nH]c2cc(OC)c(OC)cc2c1NC(=O)c1nonc1C	SMARCA2 act 9.9 | SMARCA2 act conf inactive | VP16 Luc act inactive
CCOc1cc(C2C(C(=O)OC(C)C)=C(C)N=C3SCCC(=O)N32)ccc1OC(C)=O (stereo not given)	none
Cc1c(Cl)cccc1NC(CC(=O)c1ccccc1)C(=O)O (stereo not given)	SMARCA2 act 9.7 | SMARCA2 act conf inactive | VP16 Luc act inactive
CCc1ccc(NC(=O)c2ccccc2Br)cc1	hgDAF-12 ag 12, DAX1 inh-2 5.9, SMARCA2 act 9.9 | SMARCA2 act conf inactive | VP16 Luc act 10
O=C(CN1CCCCC1)Nc1c2c(nc3ccccc13)N(c1ccccc1)CC2	SMARCA2 act 11 | SMARCA2 act conf 9.4 | VP16 Luc act inactive
Cc1cc(OCC(=O)NC(C)C)cc(C)c1Cl	SMARCA2 act 11.4 | SMARCA2 act conf inactive | VP16 Luc act inactive
CCCCC(=O)Nc1ccc2c(c1)nc1n2CCSC1	SMARCA2 act 8.1 | SMARCA2 act conf 8.0 | VP16 Luc act 5.8
COc1ccc(C2=Nc3ccccc3N(C(=O)Cc3cc(OC)cc(OC)c3)C2C(=O)NC(C)(C)C)cc1 (stereo not given)	none (no result: DAX1 inh-2)
C/C(CCc1ccc2c(c1)OCO2)=N\N=C1\NC(=O)CC(C(=O)Nc2ccccc2)S1 (stereo not given)	none
O=c1[nH]sc2ccccc12	SMARCA2 act 8.9 | SMARCA2 act conf inactive | VP16 Luc act inactive
CCOC(=O)CSc1nc2cc3c(cc2cc1C)OCO3	none
Cc1ccnc(NC(=O)CNC(=O)c2ccc(C)s2)c1	DAX1 inh-1 4.0, SMARCA2 act 9.8 | SMARCA2 act conf inactive | VP16 Luc act 6.7
COC(=O)c1ccc(-c2nc(O)c(C)s2)cc1	none
CCOC(=O)c1c(C)[nH]c(C(=O)COC(=O)c2ccco2)c1C	SMARCA2 act 10 | SMARCA2 act conf inactive | VP16 Luc act inactive
O=C1/C(=C/N(C(=O)c2ccco2)c2ccc(Cl)cc2)Sc2ccccc21	none (no result: hcDAF12 agonist, DAX1 inh-1, hgDAF-12 ag, ssDAF12 agonist, SMARCA2 act)
CCC(=O)Nc1ccc(NC(=S)NC(=O)c2oc3ccccc3c2C)cc1	none
COc1ccc(C=Cc2ccc3ccccc3n2)c(OC)c1	none
O=C(c1cccs1)N1CCC(C(=O)N2CCN(Cc3ccc4c(c3)OCO4)CC2)CC1	none
COC(=O)CCC(=O)N1CCC(Oc2cccc(C(=O)NCc3ccccn3)c2)CC1	SMARCA2 act 8.3 | SMARCA2 act conf inactive | VP16 Luc act inactive
O=C(CS(=O)c1ccc(C(F)(F)F)cc1[N+](=O)[O-])Oc1ccc(Cl)cc1 (stereo not given)	SMARCA2 act 11 | SMARCA2 act conf 14 | VP16 Luc act inactive
O=C1CC(c2ccc(F)cc2)Cc2nc(NCC3CCCO3)ncc21 (stereo not given)	none
